# Results reported in PubChem BioAssay AID2318 (National Center for Advancing Translational Sciences (NCATS), 2010).
# This is one part of the list. Results filed as inconclusive are left out. Calls of active or inactive are those of the source. The call rests on the fitted dose curve.
# Experiment: Cycloheximide Counterscreen for Small Molecule Inhibitors of Shiga Toxin (Confirmatory); on activity (activation): 0% is about no effect
# Conditions: protein synthesis reporter, Shiga toxin assay; series mostly up to 38.3 µM; activity (activation): at the top concentration
# Potency means the concentration at half of the fitted maximal effect.
SMILES,activity (activation),Potency
CCN1CCN(Cc2c(O)ccc3c(=O)c(-c4ccc(OC)c(OC)c4)c(C(F)(F)F)oc23)CC1,0.38% (inactive),–
COc1ccc(-c2noc(COc3ccc(Cl)c(C)c3)n2)cc1,-0.685% (inactive),–
COc1ccccc1N1N=C(c2cccs2)CC1c1ccccc1 (stereo not drawn),-0.737% (inactive),–
CCOc1ccc(NC(=O)Nc2ccc(N(C)C(C)=O)cc2)cc1,-0.368% (inactive),–
CCCc1nc2ccccc2c(=O)n1NC(=O)c1c(O)c2ccccc2[nH]c1=O,-5.8% (inactive),–
COc1ccc(S(=O)(=O)Nc2ccc3c(c2)OCO3)cc1Cl,4.32% (inactive),–
CC(=O)c1ccc(N2CCN(C(=O)c3ccc4nc[nH]c4c3)CC2)cc1,6.86% (inactive),–
COc1ccc(C(=O)Nc2ccccc2C(=O)NCc2ccco2)cc1,-0.236% (inactive),–
CN(Cc1nc2ccc(F)cc2[nH]1)Cc1nc(CC2CC2)no1,0.109% (inactive),–
Nc1nonc1C(=O)NCCc1ccccc1,2.33% (inactive),–
CSCc1cc(N2CCOCC2)nc(SCc2ccc(Cl)cc2Cl)n1,0.955% (inactive),–
Cc1cc(C(=O)COC(=O)C2CC2)c(C)n1-c1ccc(F)cc1,–,2 µM (active)
Cc1nc(SCC(=O)Nc2cc(C)on2)c2c3c(sc2n1)CCCC3,-1.97% (inactive),–
C=CCNC(=O)c1ccc(C)c(Br)c1,0.854% (inactive),–
COc1ccc(N(CCC#N)S(=O)(=O)c2ccc(Cl)cc2)cc1,-0.698% (inactive),–
O=C(COC(=O)c1cccs1)Nc1ccccc1Cl,-0.535% (inactive),–
O=C(c1cc(-c2cccc(O)c2)on1)N1CCc2ccccc2C1,6.25% (inactive),–
Cc1ccc(-c2cc(C(=O)N3CCc4ccccc4C3)no2)cc1,8.15% (inactive),–
